HTT aggregate: reduces HttQ103-GFP aggregates in PC12 cells | Potency, µM (titrated, usually from 46.1 µM), usual class: inhibitors | AID 1688 | 220,000 compounds, 1.1% hits | PC12 HttQ103-GFP aggregates, Acumen cytometry, 40 h; also: nearly all actives have a fitted effect of over 60% in size
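Using laser scanning cytometry, GFP-positive aggregates were counted after lysis of PC12 cells induced with 100 nM tebufenozide to express HTT exon 1 Q103–GFP. Compounds were tested in titration.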
TRb-SRC2 inh: disrupts binding of human TR beta to SRC2; Potency, µM (highest dose often 106 µM), actives largely listed as inhibitors; P10828; TRbeta-SRC2 peptide binding, fluorescence polarization; receptor liganded with 1 µM T3; 280,000 compounds, 0.065% hits; also: nearly all actives have a fitted effect of over 50% in size
Target sequence (P10828 whole entry, looked up): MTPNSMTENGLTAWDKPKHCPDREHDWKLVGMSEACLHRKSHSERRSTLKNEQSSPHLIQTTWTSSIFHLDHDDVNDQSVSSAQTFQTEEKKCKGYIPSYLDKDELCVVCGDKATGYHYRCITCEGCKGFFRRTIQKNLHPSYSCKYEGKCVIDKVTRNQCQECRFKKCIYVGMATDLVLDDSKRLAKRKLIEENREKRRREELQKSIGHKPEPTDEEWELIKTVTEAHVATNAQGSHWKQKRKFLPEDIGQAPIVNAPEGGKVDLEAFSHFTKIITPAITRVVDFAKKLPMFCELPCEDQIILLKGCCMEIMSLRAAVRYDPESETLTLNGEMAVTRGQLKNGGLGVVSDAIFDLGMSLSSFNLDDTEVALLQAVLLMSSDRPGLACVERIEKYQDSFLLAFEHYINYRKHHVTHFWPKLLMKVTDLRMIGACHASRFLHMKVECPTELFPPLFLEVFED
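Assay buffer: 20 mM Tris-HCl, 100 mM NaCl, 10% glycerol, 1 mM EDTA, 0.01% NP-40, 1 mM DTT, 1 uM T3, 5% DMSO; TRb LBD 0.6 uM, Texas Red SRC2 20 nM; FP after 5 hr.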
KDM4E inh: inhibitors of human JMJD2E histone demethylase | B2RXH2 | JMJD2E catalytic domain, FDH-coupled NADH fluorescence (FDH is formaldehyde dehydrogenase) | Potency, µM (titrated, usually from 57.1 µM), hits mostly inhibitors | 230,000 compounds, 1.6% hits | AID 2147; active = well fitted inhibition curve with a large enough effect, not every such curve was filed as active; inconclusive = small, poorly fitted or top-dose-only effect, or another doubt; inactive = no such curve, though single readings can be large or run the other way; also: nearly all actives have a fitted effect of over 50% in size
FBPA coupling cs: counter-screen for Giardia aldolase inhibitors: coupling enzyme system | 290,000 compounds, 0.67% hits | activity change, negative = inhibition, % at 58.2 µM, hits read low | coupling enzyme system counterscreen, AmpLite Red fluorescence | AID 2472; in the data active = activity change below about -30%
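Fluorescence at 525 nm excitation and 598 nm emission measured inhibition of the coupled detection system without aldolase. Compounds (at 57.5 uM final) were preincubated 10 min at room temperature with coupling enzyme reagent before a 20 min substrate/AmpLite Red step.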
HTT ATP protect: Huntington cell model cytoprotection by ATP luminescence; PC12 HTT-Q103 induced, cytoprotection, ATP luminescence, 40 h; Potency, µM (doses to about 56.4 µM), most hits filed as activators; AID 1471; 230,000 compounds, 0.14% hits; also: nearly all actives have a fitted effect of over 45% in size
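Compounds added alongside 100 nM tebufenozide, which induces toxic Q103 huntingtin exon 1-GFP in stable PC12 cells; surviving cells quantified by luminescent ATP measurement. Medium: phenol red-free DMEM, 5% equine and 5% calf serum.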
TexasRed fluor: Texas Red fluorescence interference in TRb-SRC2 counter-screen | TRb/SRC2 Texas Red total fluorescence interference | Potency, µM (highest dose often 106 µM) | 280,000 compounds, 0.29% hits; active = well fitted curve in either direction with a large enough effect; inconclusive = small, poorly fitted or top-dose-only effect
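Human TRβ ligand-binding domain (0.6 uM) and Texas Red SRC2 peptide (20 nM) in Tris buffer with 1 uM T3 and 5% DMSO were incubated with pinned compound for 5 hr at ambient temperature. Total fluorescence was computed as S + 2P (555/632 nm).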
A number is an active result; ! = not active in a repeat; [ ] = dose if it differs, or a comment. In the library only some 2% were active in any assay of this set; here they are far more common. Unless noted, calls follow the shape of the dose curve; as a rule, active = well fitted curve in the direction sought with a large enough effect; inconclusive = small, poorly fitted or top-dose-only effect, or another doubt; inactive = no such curve, though single readings can be large; an effect the other way counts as inactive or inconclusive.

CCOC(=O)c1c(-c2ccc(C)cc2)csc1NC(=O)CCN1CCOCC1 was read as HTT aggregate inactive, TRb-SRC2 inh inactive, KDM4E inh 31.6µM, FBPA coupling cs inactive, HTT ATP protect inactive[10 µM] and TexasRed fluor inactive.
For CN(C)C(=O)CCSC(SCCC(=O)O)c1cccc(/C=C/c2ccc3ccc(Cl)cc3n2)c1 (centres undefined) the results were HTT aggregate inactive, TRb-SRC2 inh inactive, HTT ATP protect inactive and TexasRed fluor inactive.
`COc1ccc(C2=Nn3c(nnc3-c3ccc(OC)cc3OC)SC2)c(OC)c1` gave TRb-SRC2 inh inactive, FBPA coupling cs inactive and TexasRed fluor inactive.
For Cn1c(=O)c2c(nc(Oc3ccc(-c4ccccc4)cc3)n2C)n(C)c1=O the results were HTT aggregate 2.8µM, TRb-SRC2 inh inactive, KDM4E inh inactive, FBPA coupling cs inactive, HTT ATP protect inactive and TexasRed fluor inactive.
`CCC(=O)O[C@H]1C(O[C@@H]2C(C)[C@H](O[C@H]3C[C@@](C)(OC)C(O)C(C)O3)C(C)C(=O)OC(CC)[C@@](C)(O)C(O)[C@H](C)C(=O)C(C)C[C@]2(C)O)OC(C)CC1N(C)C` (some centres undefined) gave TRb-SRC2 inh inactive, KDM4E inh inactive, FBPA coupling cs inactive, HTT ATP protect inactive and TexasRed fluor inactive.
`O=c1c2ccccc2sn1-c1ccccc1` gave HTT aggregate inactive, TRb-SRC2 inh inactive, KDM4E inh 25µM, FBPA coupling cs inactive, HTT ATP protect inactive and TexasRed fluor inactive.
`O=C(COc1ccccc1C(=O)N/N=C\c1ccc(O)c(O)c1)N/N=C/c1ccc(O)c(O)c1` gave HTT aggregate inactive, TRb-SRC2 inh inactive, KDM4E inh 13µM, FBPA coupling cs inactive, HTT ATP protect inactive and TexasRed fluor inactive.
Cc1cc(C)cc(OC(=O)c2cc(-c3ccc(Cl)cc3)on2)c1 was read as TRb-SRC2 inh inactive and TexasRed fluor inactive.
`COc1ccc(CN2CCN(CCCc3ccccc3)C(CCO)C2)c(OC)c1` (centres undefined) gave FBPA coupling cs inactive.
Screening CCNc1ncc2nc(-c3cc(F)cc(F)c3)c(=O)n(C)c2n1 returned FBPA coupling cs inactive and HTT ATP protect inactive.
CCN1CCN(c2cc(N3CCN(C(=O)c4ccco4)CC3)c3c4c(onc24)-c2ccccc2C3=O)CC1 was read as FBPA coupling cs -30.4.
Cc1onc(-c2ccccc2)c1C(=O)NC(=S)NNC(=O)c1ccc(O)cc1O was read as HTT aggregate inconclusive, TRb-SRC2 inh inactive, KDM4E inh 11µM, FBPA coupling cs inactive and TexasRed fluor inactive.
Cc1cc(N2CCN(C)CC2)nc2ccc(NC(=O)Nc3cccc(Cl)c3)cc12 was read as TRb-SRC2 inh inactive and TexasRed fluor inactive.
`CCOc1ccc(N2CC(NC(=O)c3ccc(S(=O)(=O)N4CCCC4)cc3)CC2=O)cc1` (centres undefined) gave TRb-SRC2 inh inactive and TexasRed fluor inactive.
`CCOC(=O)c1c(-c2ccccc2)csc1NC(=O)CCN1CCOCC1` gave HTT aggregate inactive, TRb-SRC2 inh inactive, KDM4E inh inactive, FBPA coupling cs inactive, HTT ATP protect inactive[10 µM] and TexasRed fluor inactive.
Screening NS(=O)(=O)c1ccc(N=Nc2ccc(O)c3ncccc23)cc1 returned FBPA coupling cs inactive.
`COC(=O)[C@@]1(Cc2ccc(F)cc2)[C@H]2c3cc(C(=O)N4CCCC4)n(Cc4ccc(C(F)(F)F)nc4)c3C[C@H]2CN1C(=O)c1ccccc1` gave HTT aggregate inactive, TRb-SRC2 inh inactive, KDM4E inh inactive, FBPA coupling cs inactive, HTT ATP protect 10µM and TexasRed fluor inactive.
Screening CCOc1cc(CNc2ccccc2)cc(Br)c1OCC(=O)NC(C)(C)C returned HTT aggregate 35.5µM, TRb-SRC2 inh inactive, KDM4E inh inactive, FBPA coupling cs inactive, HTT ATP protect inactive and TexasRed fluor inactive.
For CC1CCc2noc(NC(=O)c3ccccc3[N+](=O)[O-])c2C1 (centres undefined) the results were TRb-SRC2 inh inactive and TexasRed fluor 22387µM[quencher].
Screening COc1cc(C2OCC3C(c4ccc(OC5OC(CO)C(O)C(O)C5O)c(OC)c4)OCC23)ccc1O (centres undefined) returned HTT aggregate inactive[9.22 µM], TRb-SRC2 inh inactive, KDM4E inh 28.2µM, FBPA coupling cs inactive, HTT ATP protect inactive[10 µM] and TexasRed fluor inactive.
Screening O/N=C/c1ccc2cccc(O)c2n1 returned HTT aggregate inactive[9.22 µM], TRb-SRC2 inh inactive, KDM4E inh 31.6µM, FBPA coupling cs inactive, HTT ATP protect inactive[10 µM] and TexasRed fluor inactive.
Screening Cc1c(C#N)c(NC(=O)CCl)n(Cc2ccc(F)cc2)c1C returned HTT aggregate 6.31µM, TRb-SRC2 inh inactive, KDM4E inh inactive, FBPA coupling cs inactive, HTT ATP protect inactive and TexasRed fluor inactive.
CCc1cc(=O)oc2cc(OCC(=O)N3CCC(C(=O)O)CC3)ccc12 was read as FBPA coupling cs -73.1.
Cc1ccc(-c2nc3sc(C(N)=O)c(N)c3c3c2CCCC3)cc1 was read as HTT aggregate inactive, TRb-SRC2 inh inactive, KDM4E inh inactive, FBPA coupling cs inactive, HTT ATP protect inactive[10 µM] and TexasRed fluor inactive.
COc1cc2ncnc(NCc3cccc(F)c3F)c2cc1OC was read as FBPA coupling cs inactive.
Screening CC(C)(C)OC(=O)N1CCC(c2c(C(=O)NC3CCN(Cc4ccccc4)CC3)cnn2-c2ccc(F)cc2F)CC1 returned TRb-SRC2 inh inactive and TexasRed fluor inactive.
Screening CC1=CC(C)(C)Nc2ccccc21 returned HTT aggregate inactive, TRb-SRC2 inh inactive, KDM4E inh inconclusive, FBPA coupling cs inactive, HTT ATP protect inactive and TexasRed fluor inactive.
Screening COCCn1c(=O)c(-c2ccccc2)nc2cnc(OC)nc21 returned FBPA coupling cs inactive and HTT ATP protect inactive.
Screening COC(=O)CCCC1=CC2=CC(=O)C(C)(OC(=O)c3cccs3)C(=O)C2=CN1C1CCCCC1 (centres undefined) returned HTT aggregate inactive[9.22 µM], TRb-SRC2 inh inactive[11.2 µM], KDM4E inh inconclusive, FBPA coupling cs -41.1!, HTT ATP protect inactive[10 µM] and TexasRed fluor inactive[11.2 µM].
Screening Nc1c(N2CCOCC2)cc(Cl)c2nonc12 returned HTT aggregate inactive, TRb-SRC2 inh inconclusive, KDM4E inh inconclusive, FBPA coupling cs -37.8, HTT ATP protect inactive[0.074 µM] and TexasRed fluor inactive.

High-throughput results: PubChem, National Center for Advancing Translational Sciences (NCATS)
